Experimental data as given in PubChem BioAssay (Tox21).
Results filed as inconclusive are left out. Entries that show only a call come without a potency. Unmarked numbers belong to inactive results. Calls of active or inactive are those of the source. Calls follow the shape of the dose curve; as a rule, active = well fitted curve in the direction sought with a large enough effect in the repeat runs; inconclusive = weak or mixed curves; inactive = no such curve, though single readings can be large; an effect the other way counts as inactive or inconclusive.

Legend:
[1] = qHTS RealTime-Glo MT Cell Viability Assay in HepG2 cells - 8 hour (AID 1224873); also: nearly all actives have a fitted effect of over 55% in size
Summary of the method: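 HepG2 cells (600/well) mixed with RealTime-Glo MT reagent, settled 5 h at 37 C/5% CO2 before compound addition. Nonlytic NanoLuc luminescence from viable-cell prosubstrate reduction read repeatedly during 40 h treatment at 37 C.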

[2] = qHTS RealTime-Glo MT Cell Viability Assay in HEK293 cells - 40 hour (AID 1224874); details: RealTime-Glo luminescence; max response: stronger effect = lower value; also: nearly all actives have a fitted effect of over 50% in size; also: potency is read from the fitted curve at half-maximal effect
Summary of the method: (§1)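 Kinetic, non-lysing viability readout. Seed HEK293 (600/well) with reagent, incubate 5 h at 37 C/5% CO2, pin 23 nL compound in DMSO, incubate at 37 C, read luminescence at 0, 8, 16, 24, 32, 40 h.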

[3] = A CellTox Green Cytotoxicity Assay to monitor cytotoxicity in HEK293 cells - 24 hour (AID 1224875); also: series mostly up to about 77 µM; nearly all actives have a fitted effect of over 45% in size
Summary of the method: (§2)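 Real-time, in one plate: 600 HEK293 cells/well with dead-cell DNA dye, pinned compound after 5 h, 37 C incubation over 40 h; viable cells give no appreciable fluorescence.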

[4] = A CellTox Green Cytotoxicity Assay to monitor cytotoxicity in HepG2 cells - 16 hour (AID 1224876); also: nearly all actives have a fitted effect of over 45% in size
Summary of the method: (§3)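 Cytotoxicity was tracked as dead-cell DNA fluorescence in HepG2 cells treated with test compounds at 37 C; each time-point value comes from one kinetic series spanning 0, 8, 16, 24, 32 and 40 h.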

[5] = A CellTox Green Cytotoxicity Assay to monitor cytotoxicity in HepG2 cells - 24 hour (AID 1224878); also: nearly all actives have a fitted effect of over 45% in size
Summary of the method: as §3

[6] = A CellTox Green Cytotoxicity Assay to monitor cytotoxicity in HepG2 cells - 40 hour (AID 1224879); also: nearly all actives have a fitted effect of over 40% in size; also: potency is read from the fitted curve at half-maximal effect
Summary of the method: as §3

[7] = qHTS RealTime-Glo MT Cell Viability Assay in HEK293 cells - 0 hour (AID 1224880); also: top concentration of the series differs between compounds; nearly all actives have a fitted effect of over 45% in size
Summary of the method: as §1

[8] = A CellTox Green Cytotoxicity Assay to monitor cytotoxicity in HEK293 cells - 32 hour (AID 1224881); also: nearly all actives have a fitted effect of over 40% in size
Summary of the method: as §2

[9] = qHTS RealTime-Glo MT Cell Viability Assay in HepG2 cells - 32 hour (AID 1224877); also: nearly all actives have a fitted effect of over 55% in size
Summary of the method: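 qHTS, HepG2, 600 cells/well, RealTime-Glo (NanoLuc + prosubstrate) added with cells; 5 h preincubation; DMSO compound addition; 37 C; luminescence at 0/8/16/24/32/40 h.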

Structure (SMILES): O=C1[C@H](CC[C@H](O)c2ccc(F)cc2)[C@@H](c2ccc(O)cc2)N1c1ccc(F)cc1
- Potency [1]: inactive
- Potency [2]: 19 µM (active)
- Potency [3]: inactive
- Potency [4]: inactive
- Potency [5]: inactive
- Potency [6]: inactive
- Potency [7]: inactive
- Potency [8]: inactive

Structure (SMILES): COCCCCCCCCOCCC[Si](C)(O[Si](C)(C)C)O[Si](C)(C)C
- Potency [1]: inactive
- Potency [2]: 2.75 µM (active)
- Potency [3]: inactive
- Potency [9]: inactive
- Potency [5]: inactive
- Potency [7]: inactive

Structure (SMILES): CCN(CC)CCOc1ccc2c(c1)C(=O)c1cc(OCCN(CC)CC)ccc1-2
- Potency [1]: inactive
- Potency [2]: 15.1 µM (active)
- Potency [3]: inactive
- Potency [4]: inactive

Structure (SMILES): c1ccc(OCc2ccc(CCCN3CCOCC3)cc2)cc1
- Potency [2]: 21.3 µM (active)
- Potency [3]: inactive
- Potency [9]: inactive
- Potency [6]: 21.3 µM (active)
- Potency [8]: inactive

Structure (SMILES): CC(=O)c1c(C)c([N+](=O)[O-])c(C(C)(C)C)c([N+](=O)[O-])c1C
- Potency [1]: inactive
- max response [2]: -9.27%
- Potency [3]: inactive
- Potency [4]: inactive
- Potency [5]: inactive
- Potency [7]: inactive
- Potency [8]: inactive
